Data from ChEMBL document CHEMBL1157539, “Thousands of chemical starting points for antimalarial lead identification” (Nature, 2010).
Values joined by “and” are separate entries in the source; they are usually repeats but may differ in a detail not shown here. Identical values can stand only once.

Legend:
Type in all cases: functional
Plasmodium falciparum [1] = experiment: GSK_TCMDC: Inhibition of Plasmodium falciparum 3D7 in whole red blood cells, using parasite LDH activity as an index of growth. Test compounds present at 2uM
Plasmodium falciparum [2] = experiment: GSK_TCMDC: Inhibition of Plasmodium falciparum Dd2 in whole red blood cells, using parasite LDH activity as an index of growth. Test compounds present at 2uM
HepG2 = experiment: GSK_TCMDC: Percent inhibition of human HepG2 cell line. Test compounds present at 10uM.

| SMILES | Inhibition (Plasmodium falciparum [1]) | Inhibition (Plasmodium falciparum [2]) [%] | Inhibition (HepG2) |
| --- | --- | --- | --- |
| Cc1ccc2c(C3=CCN(CCCCC4(C)C(=O)Nc5c(F)cccc54)CC3)c(C)[nH]c2c1 (configuration not stated) | 95% | 89 | 5% |
| OC(CNCc1ccccc1OC(F)F)c1cccc(C(F)(F)F)c1 (configuration not stated) | 97% | 52 | 2% |
| CC(Cc1ccc(NC(=O)CCNCc2ccccc2)cc1)NCCc1cccc(Cl)c1 (configuration not stated) | 100% | 100 | 100% |
| Cc1ccc(C[C@@H](C)NC[C@H](O)c2cccc(C(F)(F)F)c2)cc1.O=C(O)/C=C/C(=O)O | 100% | 79 | 10% |
| CCCc1c(C(=O)NC2CCC(CN3CCC(c4c[nH]c5ccccc45)CC3)CC2)cnn1-c1ccccc1 (configuration not stated) | 92% | 7 | 33% |
| Oc1cccc(C2CCCN(Cc3cccc4cc[nH]c34)C2)c1 (configuration not stated) | 100% | 82 | 16% |
| O=[N+]([O-])c1ccc(Oc2c(Cl)cc(S(=O)(=O)N3CCC(CN4CCC(c5c[nH]c6ccccc56)CC4)CC3)cc2Cl)c(Cl)c1 | 100% | 83 | 43% |
| Cc1cccc(N2CCN(Cc3cc(Cl)ccc3O)CC2)c1C.O=C(O)C(=O)O | 96% | 96 | 0% |
| Cc1ccc(CC(C)NCC(O)c2cccc(C(F)(F)F)c2)cc1F.Cl (configuration not stated) | 97% | 91 | 15% |
| CCCCCCC(C)(C)c1cc(O)c2c3c(c(=O)oc2c1)CCN(Cc1ccccc1)C3.Cl | 100% | 99 | 3% |
| Cl.Cl.c1ccc2c(NCCCCCCNc3c4ccccc4nc4ccccc34)c3ccccc3nc2c1 | 99% | 80 | 60% |
| Cc1cc(-c2ncc[nH]2)ccc1-c1ccc(C(=O)N2CCc3cc4c(cc32)C2(CCN(C)CC2)CO4)cc1.Cl | 100% | 98 | 32% |
| CC[C@H]1CN2CC[C@@H]1C[C@H]2[C@H](O)c1cc(-c2ccccc2)nc2ccc(O)cc12.Cl | 99% | 99 | 14% |
| Cc1[nH]c2ccccc2c1C1=CCN(CCN2CCCc3c(Br)cccc3C2=O)CC1 | 95% | 90 | 10% |
| COc1ccc(C=CC(=O)N2CCC(CN3CCC(c4c[nH]c5ccccc45)CC3)CC2)cc1OC | 94% | 4 | 20% |
| O=C(Nc1ccc(Cl)c(Cl)c1)N1CCC(CN2CCC(c3c[nH]c4ccccc34)CC2)CC1 | 100% | 69 | 46% |
| Br.CC[C@H]1CN2CCc3cc(OC)c(OC)cc3[C@@H]2C[C@@H]1C[C@H]1NCCc2c1cc(OC)c(O)c2I | 100% | 100 | 54% |
| Cc1ccc(CC(C)NC[C@H](O)c2cccc(Cl)c2)cc1.Cl (some centres not stated) | 96% | 47 | 15% |
| Br.CC(Cc1ccc(SC(C)(C)C)cc1)NCC(O)c1cccc(Cl)c1 (configuration not stated) | 99% | 99 | 14% |
| CC(Cc1ccc(OCCOc2ccccc2)cc1)NCC(O)c1cccc(Cl)c1 (configuration not stated) | 99% | 99 | 12% |
| CN(C)c1cccc(NC(=O)NC2N=C(c3ccccc3)c3ccccc3N(CC(=O)N(C)c3ccccc3)C2=O)c1 (configuration not stated) | 99% | 80 | 1% |
| O=C(NC1CCN(CC2(c3ccc(Cl)cc3)CCC2)CC1)c1cscn1 | 98% | 95 | 0% |
| COc1cc(CN2CCN(c3ccnc(N(C)C4CCN(C)CC4)n3)CC2)cc(Cl)c1O | 94% | 63 | 11% |
| CC[C@H]1CN2CC[C@H]1C[C@H]2[C@H](O)c1cc(N2CCC3CCCCC3C2)nc2ccc(OC)cc12 (some centres not stated) | 100% | 99 | 50% |
| CN1CCN(c2ccc3[nH]c(-c4ccc5[nH]c(-c6ccc(O)cc6)nc5c4)nc3c2)CC1.Cl.O | 99% | 100 | 0% |
| O=C(CCc1ccc(Cl)cc1Cl)NC1CCC(CN2CCC(c3c[nH]c4ccccc34)CC2)CC1 (configuration not stated) | 100% and 97% | – | 44% and 33% |
| C=C[C@H]1CN2CC[C@H]1C[C@H]2[C@H](O)c1cc(/C=C/c2ccc(F)cc2)nc2ccc(OC)cc12.Cl | 99% | 99 | 25% |
| C=CC12CCN(CC1)C(C(O)c1ccnc3ccc(OC)cc13)C2 (configuration not stated) | – | 72 | 0% |
